Assay results taken from PubChem BioAssay AID1159580 (chemical genetic matrix, 2015).
In all, about 5,500 compounds went through this assay and about 2,000 (36%) were called active. Roughly 18% stayed inconclusive and do not appear here. No stated cut-off is given here; in the data, active means normalized growth mostly below about 0.91 (no sharp cut-off); inconclusive means no clear call, values can overlap the other calls; inactive means mostly above about 0.92. This is one part of the list.

Assay: chemical genetic growth profiling, strain panel (AID 1159580);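 further: tested at 20 µM; growth read once vehicle control cultures reached saturation at 30 °C; 1 = growth at the plate median or of vehicle wells; lower values mean less growth of the strain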
Settings: growth OD

Measured: normalized growth

CSc1nc(NC(C)C)nc(NC(C)C)n1
inactive: S. cerevisiae deletion strains, locus YJR075W, strain HOC1, hits give low values 1.02 | S. cerevisiae deletion strains, locus YKL009W, strain mrt4, hits give low values 1.03 | S. cerevisiae deletion strains, locus YKL068W, hits give low values 1 | S. cerevisiae deletion strains, locus YKL085W, strain MDH1 (second series), hits give low values 1.01 | S. cerevisiae deletion strains, locus YKL085W, strain MDH1, hits give low values 1.01 | S. cerevisiae deletion strains, locus YKL160W, strain elf1, hits give low values 0.979 | S. cerevisiae deletion strains, locus YKL190W, strain CNB1, hits give low values 1.02 | S. cerevisiae deletion strains, locus YKR001C, strain vps1, hits give low values 1.03 | S. cerevisiae deletion strains, locus YKR026C, strain gcn3, hits give low values 0.973 | S. cerevisiae deletion strains, locus YKR091W, strain srl3, hits give low values 0.973 | S. cerevisiae deletion strains, locus YLL001W, strain dnm1, hits give low values 0.979 | S. cerevisiae deletion strains, locus YLL026W, hits give low values 0.975 | S. cerevisiae deletion strains, locus YLL041C, strain sdh2, hits give low values 0.983 | S. cerevisiae deletion strains, locus YLR027C, strain aat2, hits give low values 0.967 | S. cerevisiae deletion strains, locus YLR039C, strain RIC1, hits give low values 0.987 | S. cerevisiae deletion strains, locus YLR058C, strain SHM2, hits give low values 1.01 | S. cerevisiae deletion strains, locus YLR102C, strain apc9, hits give low values 1 | S. cerevisiae deletion strains, locus YLR113W, strain HOG1, hits give low values 0.993 | S. cerevisiae deletion strains, locus YLR221C, strain rsa3, hits give low values 0.971 | S. cerevisiae deletion strains, locus YLR258W, strain gsy2, hits give low values 0.964 | S. cerevisiae deletion strains, locus YLR262C, strain YPT6, hits give low values 1.03 | S. cerevisiae deletion strains, locus YLR268W, strain sec22, hits give low values 1.01 | S. cerevisiae deletion strains, locus YLR320W, strain mms22, hits give low values 0.961 | S. cerevisiae deletion strains, locus YLR330W, strain CHS5, hits give low values 1.01 | S. cerevisiae deletion strains, locus YLR342W, strain FKS1 (second series), hits give low values 0.974 | S. cerevisiae deletion strains, locus YLR342W, strain FKS1, hits give low values 0.958 | S. cerevisiae deletion strains, locus YLR357W, strain rsc2, hits give low values 0.923 | S. cerevisiae deletion strains, locus YLR370C, strain arc18, hits give low values 0.969 | S. cerevisiae deletion strains, locus YLR371W, strain rom2, hits give low values 0.999 | S. cerevisiae deletion strains, locus YLR384C, strain iki3, hits give low values 0.972 | S. cerevisiae deletion strains, locus YLR418C, strain cdc73, hits give low values 1.04 | S. cerevisiae deletion strains, locus YML016C, strain PPZ1, hits give low values 0.989 | S. cerevisiae deletion strains, locus YML032C, strain rad52, hits give low values 1.03 | S. cerevisiae deletion strains, locus YML120C, strain ndi1, hits give low values 0.966 | S. cerevisiae deletion strains, locus YML124C, strain tub3, hits give low values 1.02 | S. cerevisiae deletion strains, locus YMR058W, strain fet3, hits give low values 0.97 | S. cerevisiae deletion strains, locus YMR078C, strain ctf18, hits give low values 1.02 | S. cerevisiae deletion strains, locus YMR125W, strain sto1, hits give low values 0.958 | S. cerevisiae deletion strains, locus YMR129W, hits give low values 0.973 | S. cerevisiae deletion strains, locus YMR205C, strain PFK2, hits give low values 0.944 | S. cerevisiae deletion strains, locus YMR223W, strain ubp8, hits give low values 1.01 | S. cerevisiae deletion strains, locus YMR231W, strain pep5, hits give low values 0.973 | S. cerevisiae deletion strains, locus YMR263W, strain SAP30, hits give low values 1.02 | S. cerevisiae deletion strains, locus YMR307W, strain GAS1, hits give low values 1.05 | S. cerevisiae deletion strains, locus YNL067W, strain RPL9B, hits give low values 0.999 | S. cerevisiae deletion strains, locus YNL071W, strain lat1, hits give low values 0.978 | S. cerevisiae deletion strains, locus YNL128W, strain TEP1, hits give low values 1.01 | S. cerevisiae deletion strains, locus YNL153C, strain GIM3, hits give low values 1 | S. cerevisiae deletion strains, locus YNL183C, strain NPR1, hits give low values 0.969 | S. cerevisiae deletion strains, locus YNL209W, strain ssb2, hits give low values 0.987 | S. cerevisiae deletion strains, locus YNL233W, strain BNI4, hits give low values 1.02 | S. cerevisiae deletion strains, locus YNL248C, strain rpa49, hits give low values 0.979 | S. cerevisiae deletion strains, locus YNL250W, strain rad50, hits give low values 1.01 | S. cerevisiae deletion strains, locus YNL271C, strain bni1, hits give low values 1.01 | S. cerevisiae deletion strains, locus YNL298W, strain CLA4, hits give low values 1 | S. cerevisiae deletion strains, locus YNL307C, strain MCK1, hits give low values 1.01 | S. cerevisiae deletion strains, locus YNL322C, strain KRE1 (second series), hits give low values 0.962 | S. cerevisiae deletion strains, locus YNL322C, strain KRE1, hits give low values 1.01 | S. cerevisiae deletion strains, locus YNR049C, strain mso1, hits give low values 0.953 | S. cerevisiae deletion strains, locus YNR052C, strain pop2, hits give low values 1.02 | S. cerevisiae deletion strains, locus YOL006C, strain TOP1, hits give low values 1.02 | S. cerevisiae deletion strains, locus YOL012C, strain htz1 0.96 | S. cerevisiae deletion strains, locus YOL147C, strain pex11, hits give low values 1.02 | S. cerevisiae deletion strains, locus YOR001W, strain rrp6, hits give low values 0.98 | S. cerevisiae deletion strains, locus YOR061W, strain CKA2, hits give low values 1 | S. cerevisiae deletion strains, locus YOR069W, strain VPS5, hits give low values 1.01 | S. cerevisiae deletion strains, locus YOR070C, strain gyp1, hits give low values 0.962 | S. cerevisiae deletion strains, locus YOR080W, strain dia2, hits give low values 0.963 | S. cerevisiae deletion strains, locus YOR083W, strain WHI5, hits give low values 0.969 | S. cerevisiae deletion strains, locus YOR106W, strain vam3, hits give low values 0.956 | S. cerevisiae deletion strains, locus YOR136W, strain idh2, hits give low values 1.03 | S. cerevisiae deletion strains, locus YOR144C, strain elg1, hits give low values 1.01 | S. cerevisiae deletion strains, locus YOR184W, strain ser1, hits give low values 1.03 | S. cerevisiae deletion strains, locus YOR231W, strain MKK1, hits give low values 1.03 | S. cerevisiae deletion strains, locus YOR265W, strain rbl2, hits give low values 0.962 | S. cerevisiae deletion strains, locus YOR270C, strain vph1, hits give low values 0.934 | S. cerevisiae deletion strains, locus YOR290C, strain snf2, hits give low values 0.95 | S. cerevisiae deletion strains, locus YOR316C, strain cot1, hits give low values 1.01 | S. cerevisiae deletion strains, locus YPL051W, strain arl3, hits give low values 0.963 | S. cerevisiae deletion strains, locus YPL055C, strain LGE1, hits give low values 1.04 | S. cerevisiae deletion strains, locus YPL078C, strain atp4, hits give low values 0.969 | S. cerevisiae deletion strains, locus YPL106C, strain sse1, hits give low values 0.986 | S. cerevisiae deletion strains, locus YPL240C, strain hsp82, hits give low values 0.966 | S. cerevisiae deletion strains, locus YPL241C, strain CIN2, hits give low values 1.01 | S. cerevisiae deletion strains, locus YPL256C, strain CLN2, hits give low values 1.04 | S. cerevisiae deletion strains, locus YPR119W, strain clb2, hits give low values 1.02 | S. cerevisiae deletion strains, locus YPR141C, strain kar3, hits give low values 1.02 | S. cerevisiae deletion strains, locus YPR163C, strain tif3, hits give low values 1.02 | S. cerevisiae deletion strains, locus YPR167C, strain met16, hits give low values 1.01 | S. cerevisiae deletion strains, strain wtn01, hits give low values 1.01 | S. cerevisiae strains, strain wild type, hits give low values 1.01
active: S. cerevisiae deletion strains, locus YLR262C, strain YPT6 (second series), hits give low values 0.856
